The results in this text go back to PubChem BioAssay AID652054 (National Center for Advancing Translational Sciences (NCATS), 2013).

Molecules are shown by their SMILES. Among all 360,000 compounds or so, about 9,100 (2.5%) were called active. Another 4% or so got no clear call; they are omitted. For the sample, actives were picked, then their nearest neighbours and some compounds at random. Values without a mark were called inactive. No stated cut-off is given here; in the data, active means max response below about -50%; inconclusive means no clear call, values can overlap the other calls; inactive means above that.
On the % scale 0 is the no-effect control and ±100 the full control effect.

This test deals with D(3) dopamine receptor (Homo sapiens) (UniProt P35462). Kind of test: qHTS of D3 Dopamine Receptor Antagonist: qHTS. Conditions: D3R cells, DiscoveRx beta-arrestin luminescence, antagonist mode; active compounds read low. A digest of the protocol: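 Cells plated overnight at 1500 cells/well, then exposed to library compounds with dopamine controls for 90 minutes at 37 degrees C. DiscoveRx reagent added for 30–60 minutes at room temperature; luminescence read, quantitative HTS format.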
D(3) dopamine receptor (Homo sapiens), sequence (P35462 whole entry, looked up): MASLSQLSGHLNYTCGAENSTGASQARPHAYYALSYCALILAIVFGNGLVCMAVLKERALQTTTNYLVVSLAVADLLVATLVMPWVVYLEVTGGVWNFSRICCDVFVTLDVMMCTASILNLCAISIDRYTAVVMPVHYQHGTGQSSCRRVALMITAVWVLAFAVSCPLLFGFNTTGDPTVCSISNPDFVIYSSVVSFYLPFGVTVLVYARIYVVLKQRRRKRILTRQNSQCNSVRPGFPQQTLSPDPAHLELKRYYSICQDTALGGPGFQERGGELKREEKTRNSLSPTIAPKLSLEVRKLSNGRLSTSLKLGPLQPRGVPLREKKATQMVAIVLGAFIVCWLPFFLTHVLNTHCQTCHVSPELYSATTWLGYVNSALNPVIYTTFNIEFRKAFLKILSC
As for `CC(=O)Nc1ccc(CN2CCN(Cc3ccc(F)c(F)c3)C(CCO)C2)cc1` (stereo not drawn), the max response, negative = inhibition is 7.18%.

In the case of `CCN(CC)CCCSc1nc2ccccc2s1`, the max response, negative = inhibition was -73.9% (active).

Consider `Cc1cc2nc(-c3ccc(Cl)cc3)c(Cc3cccc(F)c3)n2c(C)c1Br`, for which the max response, negative = inhibition is 0%.

With `O=S1(=O)CC(N2CCN(Cc3ccccc3F)CC2)CN1Cc1cn(Cc2cccc(C(F)(F)F)c2)nn1` (stereo not drawn), the max response, negative = inhibition is 1.97%.

Consider `COc1ccc(Cl)cc1NC(=O)CN(C)C(=O)c1cn(-c2ccccc2)nc1-c1cccs1`, for which the max response, negative = inhibition was 0.189%.

For the molecule `N#Cc1ccc(OCC(=O)Nc2nc(-c3ccccn3)cs2)cc1`, the max response, negative = inhibition was -9.86%.

Consider `COC(=O)c1c(NC(=O)c2c(Cl)cnn2C)sc(C)c1C`, for which the max response, negative = inhibition is 11.6%.

With `CCNC(=S)Nc1ccc2c(c1)c(=O)n(C)n2Cc1ccc(Cl)cc1`, the max response, negative = inhibition was 8.41%.

On to `Cc1ccc(NC(=O)CCC(=O)N/N=C/c2ccco2)c(C)c1`, for which the max response, negative = inhibition is 16.8%.

Regarding `COc1ccc(CC(=O)N/N=C/c2cc([N+](=O)[O-])cc(Br)c2O)cc1`, the max response, negative = inhibition is -79.9% (active).

Take `OC(c1cc(Cl)cc(Cl)c1)c1ncc(-c2ccccc2C(F)(F)F)[nH]1` (stereo not drawn): the max response, negative = inhibition is 2.77%.

In the case of `CCOC(=O)c1c(S(=O)(=O)Nc2ccc(CN3CCC(C)CC3)cc2)c(C)n(C)c1C`, the max response, negative = inhibition was -51% (active).

On to `CCCCCc1c(Cc2ccccc2)ncn1CCc1ccccc1OC`, for which the max response, negative = inhibition was -13.9%.

`c1ccc(CNCc2ccc(CNCc3ccccc3)cc2)cc1`: the max response, negative = inhibition is -21.6%.

Turning to `O=C(NCc1ccccc1)C1c2ccccc2OCC(=O)N1C1CC1` (stereo not drawn), the max response, negative = inhibition is 3.07%.

On to `O=C(CCCC(=O)N1CCN(c2cccc(Cl)c2)CC1)c1ccccc1`, for which the max response, negative = inhibition was 11.7%.

As for `Cc1cccc(NC(=O)COc2ccc(Br)cc2C)n1`, the max response, negative = inhibition is 2.17%.

Take `CN1OC[C@@H]2CN(C(=O)c3cccc4ccccc34)[C@H](c3ccc(N4CCCCC4)cc3)C[C@@H]21`: the max response, negative = inhibition was 0.382%.

Regarding `CCOC(=O)C1CCN(S(=O)(=O)c2cc(F)ccc2OC)CC1`, the max response, negative = inhibition was 2.14%.

In the case of `COCc1cccc(-c2csc(C(O)c3ccc(F)cc3)n2)c1` (stereo not drawn), the max response, negative = inhibition was 0%.

For the molecule `COc1ccc(C2OC(CCc3ccccc3)Cc3[nH]c(=S)[nH]c(=O)c32)cc1` (stereo not drawn), the max response, negative = inhibition was 0%.

With `CC(C=Cc1ccccc1)=NNS(=O)(=O)c1ccc([N+](=O)[O-])cc1`, the max response, negative = inhibition is -22%.

Turning to `O=C(Nc1ccc(C(=O)O)cc1)/C(=C/c1ccc([N+](=O)[O-])cc1)NC(=O)c1ccccc1`, the max response, negative = inhibition is -12.4%.

With `CC(=O)Nc1cc(-c2ccc(N3CCN(C)CC3)cc2)cn2c(-c3ccc(F)cc3)cnc12`, the max response, negative = inhibition was -13.9%.

For `O=C(c1ccc(-c2ccccc2)cc1)C1CCCN(C(=O)c2cncs2)C1` (stereo not drawn), the max response, negative = inhibition is -57.7% (active).

For the molecule `c1ccc(Cc2c(-c3ccco3)nc3c4ccccc4ccn23)cc1`, the max response, negative = inhibition was 21.1%.

On to `O=C(NCC1CCC(C(=O)O)CC1)OCc1ccccc1` (stereo not drawn), for which the max response, negative = inhibition is 22%.

For the molecule `COCC1CCN(C(=O)C2CCC(=O)N(Cc3cccc(C(F)(F)F)c3)C2)CC1` (stereo not drawn), the max response, negative = inhibition was -5.12%.

Consider `COC(=O)C[C@@H]1C=C[C@@H](NC(=O)c2ccc3c(c2)OCO3)[C@@H](CO)O1`, for which the max response, negative = inhibition is -7.72%.

Regarding `COc1ccc(CN2CCN(C(=O)c3cc(C4CC4)nn3-c3ccccc3)CC2)cc1F`, the max response, negative = inhibition was -50% (active).

On to `CCc1ccc(-c2nnn(Cc3nc4ccccc4s3)n2)cc1`, for which the max response, negative = inhibition was 12.9%.

`Cc1ccc(NC(=O)CCN2CCc3ccccc3C2)cc1`: the max response, negative = inhibition is -94.8% (active).

Consider `COc1ccccc1CNC(=O)c1cc(-c2cc(Cl)ccc2C)n[nH]1`, for which the max response, negative = inhibition is 3%.

Regarding `COc1cc(C)c(S(=O)(=O)N2CCOCC2)c(C)c1C`, the max response, negative = inhibition is 0.216%.

`O=C1C(Sc2cccc(F)c2)=C[C@@]2(O)CC[C@@H](O)[C@]1(Sc1cccc(F)c1)[C@H]2O`: the max response, negative = inhibition is 4.49%.

`Nc1nc2c(ncn2[C@@H]2O[C@H](CNCc3ccc(OCCCN4CCOCC4)cc3)[C@@H](O)[C@H]2O)c(=O)[nH]1`: the max response, negative = inhibition is -3.82%.

For the molecule `O=C(CCc1ccc(O)cc1)NN=Cc1cc(Br)ccc1O`, the max response, negative = inhibition was -3.37%.

For `COc1ccc(C(=O)NNC(=O)c2cnccn2)cc1[N+](=O)[O-]`, the max response, negative = inhibition is -63.8% (active).

As to `CNc1cc(-c2c(OC)cccc2OC)ncn1`, the max response, negative = inhibition was -17.3%.

On to `O=C(Nc1ccc(Cl)cc1)c1csc([C@@H]2O[C@H](CO)[C@H](O)[C@H](O)[C@H]2O)n1`, for which the max response, negative = inhibition is -15.5%.

Turning to `CCCCC(O)C1=C[N+](=O)CC=C1` (stereo not drawn), the max response, negative = inhibition was 7.65%.

Turning to `Cn1c(NCc2cccnc2)nc2cc(-c3ccc(F)cc3)sc2c1=O`, the max response, negative = inhibition is 0%.

For `COC(=O)CNC(=O)c1ccccc1[N+](=O)[O-]`, the max response, negative = inhibition was 16.4%.

Take `CCOC(=O)N(C)c1c(CC)nc2c(OCc3ccccc3C(=O)OC)cccn12`: the max response, negative = inhibition is -50.7% (active).

As to `C[C@@H]1CN([C@H](C)CO)S(=O)(=O)c2ccc(C#C[C@@H](C)O)cc2O[C@@H]1CN(C)Cc1ccc(-c2ccccc2)cc1`, the max response, negative = inhibition was 4.33%.

With `CCCCNC(=O)C[C@@H]1C[C@@]2(C(=O)OCC)CCC=C2N(Cc2ccco2)C1=O`, the max response, negative = inhibition is -17.5%.

Take `CCC(=O)N1CCCC1(C)C(=O)Nc1ccc2c(c1)CCN2C(C)=O` (stereo not drawn): the max response, negative = inhibition is 19.1%.

On to `Cc1ccc(S(=O)(=O)N2CCN(C)CC2)cc1`, for which the max response, negative = inhibition was 7.28%.

In the case of `CCOC(=O)C(=Cc1ccccc1)C(=O)c1ccccc1`, the max response, negative = inhibition was -59.2% (active).

With `COc1ccc(NCCc2ccccn2)cc1`, the max response, negative = inhibition was 1.2%.

Take `COc1ccc(NC(=O)CSc2nc(C)cs2)cc1`: the max response, negative = inhibition was 5.34%.

For `O=C(Cn1cnc2c(nnn2-c2ccccc2)c1=O)N1CCC(Cc2ccccc2)CC1`, the max response, negative = inhibition is -67.4% (active).

Turning to `COc1ccc(OC)c(C(=O)NC2CCCc3c2cnn3-c2cc(C)cc(C)c2)c1` (stereo not drawn), the max response, negative = inhibition is 57.4%.
